Each sequence was assayed against ZNF708 (assay: pooled miR-30 sensor sort-seq; sequence = guide strand). Conditions: shRNA.
Note: reference of the scale not given here.

Sequence	sensor-assay potency score (higher = more potent)
TTGAAAATACACTAAAAGCTTT	-0.61
TTATCTTATGATTCGTAAGGTT	-0.564
TTTTCTAGTAAGAATTATCTTA	-0.389
TATCTTATGATTCGTAAGGTTT	-1.04
TTCTCTAACATGACATTCCTAT	-0.111

What follows are sequences tested against ZNF718 in the same assay as above. Conditions: shRNA.

Sequence	sensor-assay potency score (higher = more potent)
TTTTGTGTTGAGTTAGGCGTGA	0.0879
TTAAATTCTCATGTCCACGTTT	-0.266
TATCTTATCTTATCTTTGTTTG	-1.2
TTTATCTACAGTGTGAATTTTC	-0.972
TCTATTATAACCACCTTTCTGC	-0.0639
ATTTGTAGTATTTTTGTGCAGA	-0.171
TAATTCTATTATAACCACCTTT	-0.203
TTATGTGTCGTAAGAGTTGTGG	0.343
ATATCTTATCTTATCTTTGTTT	-0.436
TTATGTTTAGCAAAGTCTGAGG	-0.614

What follows are sequences tested against ZNF77 in the same assay as above. Conditions: shRNA.

Sequence	sensor-assay potency score (higher = more potent)
TACAATTTCTTCATCATTGGAT	0.581
TAAAGTAAGTGGGACATCCGAA	-0.639
TAACATAAATGTAACAATCCAA	-0.347
TTCCACATTTCTGACATTCATA	-1.1
TATGTCACAGATGCTGTCCTTG	-0.213
TTACGGTTGAACACTCTCCCAG	-0.487
TAATACATAAAGGTCTTCCCAC	-0.234
TTTTCTCCAAAAATAGACCAGG	-0.35
TAAATGTAACAATCCAAGGAGG	-0.849
TTCGGTAGGGTAACTCTTGTGC	0.248
TAGACCAGGAATCACTTCCTGT	-0.274
TTAGGTACAAAATAAGTGCTAT	0.0583

These sequences were tested against ZNF829 in the same assay as above. Conditions: shRNA.

Sequence	sensor-assay potency score (higher = more potent)
TAATATTTTGGTCTCACACATT	-1.12
TTTACCAGTGTGAATCCTCTGA	0.327
TTGTAGAAGTTCATCATGCATT	-0.541
TTGAATAAGTTCTGAGCTCTGA	0.585
TTCATCTGTATGGATTCTCTGA	0.0212
TGAACTACAACTAAAAGCCTTG	-0.242
TTGAGCAATACTTAAAGGCTTT	-0.25
TTCTACATTCTTCACATTCATA	-1.09
TTGACTGAAATGTCTCTTCTTT	0.505
TTCTCCAACATCACTTCTTTGT	-0.439
TACTTGACTGAAATGTCTCTTC	0.284
TTCTTCACATTCATAGAGCTTC	-0.0675

Source: the OligoGym collection
